Measured values taken from PubChem BioAssay (NCATS).
Records with an inconclusive call do not appear. Calls of active or inactive are those of the source. Unless noted, the call rests on the fitted dose curve; in most records, active means well fitted curve in the direction sought with a large enough effect; inconclusive means small, poorly fitted or top-dose-only effect, or another doubt; inactive means no such curve, though single readings can be large; an effect the other way counts as inactive or inconclusive.

Assays:
[1] = AP1 Signaling Pathway (AID 357; active means well fitted curve in either direction with a large enough effect, not every such curve was filed as active;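 further: ME-180 reporter cells stimulated with EGF at its EC50 level; on the % scale 0 is the no-effect control and ±100 the full control effect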); details: ME-180 AP-1-bla reporter, EGF-induced, beta-lactamase ratio, 5 h; at 38 µM (top of the series)
How it was run: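 Read-out was the 460nm/530nm emission ratio (excitation 405nm) after CCF4 loading for 2.5 hours at room temperature. Cells carried an AP-1-driven beta-lactamase reporter, were stimulated with EC50 EGF plus compound for 5 hours, and AC50 values came from titrations.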

[2] = molecular target: Cytochrome P450 1A2 (Homo sapiens) (UniProt P05177); assay: p450-cyp1a2 (AID 410; calls by dose curve;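 further: -100% = full effect of reference inhibitor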)
How it was run: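 Inhibition was calculated relative to 57 uM furafylline (full inhibition). The reaction used human CYP1A2 at 20nM with Luciferin-ME at its Km, 100uM, driven by an NADPH-regenerating system for 60 min at room temperature.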

[3] = NFAT Signaling Pathway (AID 444; active means well fitted curve in either direction with a large enough effect, not every such curve was filed as active;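 further: carbachol stimulus at about its EC50 of 1 µM final; on the % scale 0 is the no-effect control and ±100 the full control effect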); details: Jurkat NFAT-bla M1, carbachol, beta-lactamase ratio, 5 h; at 38 µM (top of the series)
How it was run: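 Jurkat cells carrying an NFAT-driven β-lactamase reporter and co-transfected muscarinic M1 receptor were treated with compound plus carbachol (1 uM final, an EC50 level) for 5 h at 37 °C. CCF4 loading followed for 1 h at RT; 460/530 nm ratio gave %activity.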

[4] = Stat Signaling Pathway (AID 446; active means well fitted curve in either direction with a large enough effect, not every such curve was filed as active;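 further: ME-180 cervical cancer cells given 40 pM IL-6 alongside compound; SIE-controlled beta-lactamase reporter measured as 460/530 nm FRET emission ratio; on the % scale 0 is the no-effect control and ±100 the full control effect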); details: ME-180 SIE beta-lactamase reporter, IL-6 stimulated, 5 h; at 38 µM (top of the series)
How it was run: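 ME-180 SIE-bla cells; overnight plating; cpd + IL-6 40 pM, 5 h, 37 C; LiveBLAzer 2.5 h RT; 460/530 nm emission ratio. Normalized to 300 pM IL-6 and 125 nM JAK inhibitor controls.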

[5] = molecular target: Glucocorticoid receptor (Homo sapiens) (UniProt P04150); assay: GR-GFP Redistribution (AID 450;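 active means compounds whose dose series gives a full or clear partial fitted curve of increased nuclear translocation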; further: potency means the concentration at half of the fitted maximal effect); details: U2OS GR-GFP nuclear translocation, laser cytometry, 2 h
[6] = molecular target: Glucocorticoid receptor (Homo sapiens) (UniProt P04150); assay: GR-EFC Redistribution (AID 451; calls by dose curve; further: potency means the concentration at half of the fitted maximal effect); details: CHO-K1 GR-EFC translocation, beta-gal luminescence, 2 h
How it was run: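 CHO-K1 cells stably expressing nuclear-localized β-gal enzyme acceptor and GR fused C-terminally to the enzyme donor fragment; ligand-driven nuclear translocation restores β-gal by complementation. Compounds titrated up to 46 uM final, 2 h at 37 °C; luminescence read.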

[7] = molecular target: Mitogen-activated protein kinase 10 (Mus musculus) (UniProt Q61831); assay: JNK3 AlphaScreen Assay (AID 530; active means well fitted curve in either direction with a large enough effect, not every such curve was filed as active;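 further: kinase came from lysate of stimulated human HepG2 cells; signal reports phosphorylation of biotinylated GST-cJun 1-79 at Ser73 with 10 µM ATP; on the % scale 0 is the no-effect control and ±100 the full control effect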)
How it was run: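 JNK3 came from HepG2 lysates pre-activated with IL-1beta and TNF-alpha and phosphorylated biotinylated GST-cJun (1-79) at 10 uM ATP, pH 7.6, room temperature. Compounds were titrated. AlphaScreen signal used anti-phospho-cJun (Ser73) antibody.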

[8] = molecular target: 3',5'-cyclic-AMP phosphodiesterase 4B (Homo sapiens) (UniProt Q07343); assay: qHTS Assay for Inhibitors of PDE-IV (AID 607; active means well fitted activation curve with a large enough effect in the main read-out, with a control signal flat, not every such curve was filed as active; further: % of control where 0% means no effect)
How it was run: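 ACTOne HEK293 cells carry a modified cAMP-gated CNG channel and express endogenous PDE4; plated 1000 cells/well, compounds up to 22.9 uM final. Membrane-potential dye fluorescence (ex 535/em 590) was read; parental cells received 10 uM forskolin + 100 uM RO 20-1724.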

[9] = molecular target: Guanine nucleotide-binding protein G(i) subunit alpha-1 (Homo sapiens) (UniProt P63096); assay: qHTS Assay for Inhibitors of RGS12 GoLoco Motif Activity (Green Fluorophore) (AID 879);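 further: 0% = labeled peptide with Gαi1 and full inhibition = labeled peptide alone without protein; negative values mean loss of peptide binding seen as reduced polarization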
How it was run: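 Fluorescence polarization assay: 50 nM Gαi1 with 10 nM FITC-labeled RGS12 GoLoco peptide in 10 mM Tris pH 7.5, 150 mM NaCl, 0.1 mM GDP, 0.05% NP40, 10 min at room temperature with compound.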

[10] = molecular target: Cytochrome P450 3A4 (Homo sapiens) (UniProt P08684); assay: qHTS Assay for Activators of Cytochrome P450 3A4 (AID 885); further: nearly all actives have a fitted effect of over 65% in size
How it was run: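 20nM CYP3A4 + 25uM Luciferin-PPXE (=KM), 200mM KPO4; cpd 10 min RT; NADPH regen, 60 min RT; stop w/ detection buffer, 20 min; luminescence. Normalized to 57 uM ketoconazole.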

[11] = qHTS Assay for Identification of Small Molecule Agonists for Thrombopoietin (TPO) Signaling Pathway (AID 917); further: on the % scale 0 is the no-effect control and ±100 the full control effect
How it was run: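 Murine Ba/F3 cells stably expressing human TPO receptor and a Glycoprotein IIb promoter–luciferase reporter were IL-3-starved overnight, then treated with compounds plus TPO (26 pM final, its EC50) for 24 hrs at 37 C; luminescence was read.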

[12] = molecular target: Muscarinic acetylcholine receptor M1 (Rattus norvegicus) (UniProt P08482); assay: qHTS Assay for Antagonists of Acetylcholine Muscarinic M1 Receptor: Kinetic Measurement of Intracellular Calcium Response (AID 943);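 further: Fluo-4 calcium signal as peak divided by basal fluorescence over 4 min; nearly all actives have a fitted effect of over 75% in size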
How it was run: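 Intracellular calcium flux, recorded with Fluo-4 in a kinetic plate reader, served as signal; the response to carbachol at EC80 (100 nM final) was taken as maximal over minimal fluorescence after a 10 min compound pre-incubation in rat M1-CHO cells.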

[13] = molecular target: Muscarinic acetylcholine receptor M1 (Rattus norvegicus) (UniProt P08482); assay: qHTS Assay for Antagonists of Acetylcholine Muscarinic M1 Receptor: Measurement of IP-One Response (AID 944); further: nearly all actives have a fitted effect of over 75% in size
How it was run: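 Steps: plate transfected CHO-M1 cells overnight; add test compound, 10 min; add carbachol (200 nM, EC80) in stimulation buffer with LiCl; incubate 30 min; add labelled IP1 tracer and anti-IP1 antibody in lysis buffer; read HTRF after 10 min.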

[14] = molecular target: Pyruvate kinase (Leishmania mexicana) (UniProt Q27686); assay: qHTS Validation Assay for Inhibitors of Leishmania Mexicana Pyruvate Kinase (AID 945);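 further: 0% = DMSO only neutral control wells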
How it was run: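 Pyruvate kinase activity of E451W LmPYK (0.2 nM) was followed as ATP output after 1 h at room temperature with 0.5 mM PEP and 0.1 mM ADP, detected by PKLight luminescence.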

[15] = molecular target: Pyruvate kinase PKM (Homo sapiens) (UniProt P14618); assay: qHTS Assay for Activators of Human Muscle Pyruvate Kinase (AID 954; active means well fitted curve in the direction sought with a large enough effect, not every such curve was filed as active;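 further: 0% = uninhibited enzyme and -100% = no enzyme or full thiadiazolimine inhibition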)
How it was run: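 Luminescence from a luciferase ATP-detection/stop reagent reported PKM2 activity. Reactions contained 0.1 nM purified human enzyme, 0.5 mM PEP, 0.1 mM ADP and 7 mM MgCl2 at pH 7.2, run 1 h at RT.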

[16] = molecular target: alpha-glucosidase (Oryza sativa, rice) (UniProt Q653V4); assay: Counterscreen for Glucocerebrosidase Inhibitors: qHTS Assay for Rice alpha-Glucosidase at pH 5.0 (AID 997);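 further: 0% = full activity with enzyme and -100% = basal without enzyme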
How it was run: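 Rice alpha-glucosidase (4 nM final) with 400 uM 4-methylumbelliferyl-alpha-D-glucopyranoside in citrate buffer pH 5.0, 20 min at room temperature, stopped at pH 10; fluorescence 365/440 nm, compounds 0.7 nM–77 uM, AC50 from Hill fits.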

[17] = Validation of Assay for Modulators of Lamin A Splicing (AID 1459; active means well fitted curve in the direction sought with a large enough effect in the signal ratio; the % refers to the signal ratio;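 further: cells exposed to compound for two days before reading; 0% is about no effect; ratio rise marks activators and ratio drop marks inhibitors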)
How it was run: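 S3 HeLa cells stably expressing a lamin A-EGFP splicing minigene and DsRed2 were seeded at 600 cells/well in Opti-MEM with 2% FBS, pin-dosed, and incubated 48 hrs at 37 °C, 5% CO2. Laser-scanning cytometry (488 nm) gave GFP/RFP total intensity ratio.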

[18] = molecular target: DNA repair nuclease/redox regulator APEX1 (Homo sapiens) (UniProt P27695); assay: qHTS Validation Assay for Inhibitors of the Human Apurinic/apyrimidinic Endonuclease 1 (APE1) (AID 1705)
How it was run: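 Human APE1 was preincubated with compound for 15 min at room temperature, then 50 nM (final) THF-abasic double-stranded DNA substrate bearing 5'-TAMRA and 3'-BHQ-2 was added. Incision-driven fluorescence rise (ex 525/em 598 nm) was read kinetically.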

[19] = Counterscreen for APE1 Inhibitors: Fluorescent Dye Displacement Validation Assay (AID 1707);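 further: plate controls were ThO with dsDNA and no compound for no effect and ThO without dsDNA for full effect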
How it was run: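 Thiazole Orange displacement from dsDNA: 250 nM ThO with 50 nM TAMRA-labelled abasic-site (tetrahydrofuran) duplex in 50 mM Tris-HCl pH7.5, 50mM NaCl, 2 mM MgCl2, 0.01% Tween-20. Loss of endpoint fluorescence (ex 480 nm, em 540 nm) flags DNA binders.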

[20] = molecular target: Endonuclease 4 (Escherichia coli (strain K12)) (UniProt P0A6C1); assay: Counterscreen for APE1 Inhibitors: qHTS Validation Assay for Inhibitors of Endonuclease IV (AID 1708); further: on the % scale 0 is the no-effect control and ±100 the full control effect
How it was run: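 2 nM enzyme was preincubated with compounds for 15 min at room temperature in 50 mM Tris-HCl pH 7.5, 50 mM NaCl, 2 mM MgCl2, 1 mM DTT, 0.01% Tween-20. 50 nM THF-abasic TAMRA/BHQ-2 duplex substrate started the reaction.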

Sequence of Glucocorticoid receptor (Homo sapiens) (P04150 whole entry, looked up, the tested form may be a part): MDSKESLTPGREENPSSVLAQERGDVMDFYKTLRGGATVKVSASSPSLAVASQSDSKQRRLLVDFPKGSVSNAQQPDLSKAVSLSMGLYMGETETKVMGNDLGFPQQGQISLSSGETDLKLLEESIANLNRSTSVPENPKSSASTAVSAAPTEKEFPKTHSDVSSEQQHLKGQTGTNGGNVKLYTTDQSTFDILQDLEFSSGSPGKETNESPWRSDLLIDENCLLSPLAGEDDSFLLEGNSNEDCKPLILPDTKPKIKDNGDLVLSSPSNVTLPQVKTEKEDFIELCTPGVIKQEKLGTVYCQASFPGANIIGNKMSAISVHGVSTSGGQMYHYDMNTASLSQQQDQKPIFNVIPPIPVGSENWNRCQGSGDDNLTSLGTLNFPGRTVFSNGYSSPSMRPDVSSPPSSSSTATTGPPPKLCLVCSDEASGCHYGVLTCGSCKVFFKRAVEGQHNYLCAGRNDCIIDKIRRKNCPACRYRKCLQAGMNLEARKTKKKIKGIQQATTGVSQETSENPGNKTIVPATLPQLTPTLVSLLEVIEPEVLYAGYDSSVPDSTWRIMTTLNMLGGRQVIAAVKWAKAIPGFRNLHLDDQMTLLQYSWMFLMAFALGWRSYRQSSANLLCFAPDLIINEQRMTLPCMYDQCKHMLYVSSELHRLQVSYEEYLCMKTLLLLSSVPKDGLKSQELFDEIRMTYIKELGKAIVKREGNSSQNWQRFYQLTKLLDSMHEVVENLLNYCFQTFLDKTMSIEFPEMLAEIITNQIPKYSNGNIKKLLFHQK
Sequence of Cytochrome P450 3A4 (Homo sapiens) (P08684 whole entry, looked up): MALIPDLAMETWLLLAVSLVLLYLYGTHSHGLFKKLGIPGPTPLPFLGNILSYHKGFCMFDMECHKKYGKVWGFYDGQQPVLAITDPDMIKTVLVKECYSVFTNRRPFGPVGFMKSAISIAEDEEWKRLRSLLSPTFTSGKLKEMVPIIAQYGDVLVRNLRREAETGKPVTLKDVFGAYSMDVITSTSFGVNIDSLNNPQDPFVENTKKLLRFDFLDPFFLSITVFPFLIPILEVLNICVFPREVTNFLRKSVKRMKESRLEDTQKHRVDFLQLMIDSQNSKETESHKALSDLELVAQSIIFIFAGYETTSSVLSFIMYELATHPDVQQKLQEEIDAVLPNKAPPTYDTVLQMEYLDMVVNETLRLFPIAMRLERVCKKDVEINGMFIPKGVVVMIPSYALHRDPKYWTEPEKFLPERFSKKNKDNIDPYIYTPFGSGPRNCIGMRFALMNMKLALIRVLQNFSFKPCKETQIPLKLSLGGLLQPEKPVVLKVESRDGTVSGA
Sequence of Cytochrome P450 1A2 (Homo sapiens) (P05177 whole entry, looked up): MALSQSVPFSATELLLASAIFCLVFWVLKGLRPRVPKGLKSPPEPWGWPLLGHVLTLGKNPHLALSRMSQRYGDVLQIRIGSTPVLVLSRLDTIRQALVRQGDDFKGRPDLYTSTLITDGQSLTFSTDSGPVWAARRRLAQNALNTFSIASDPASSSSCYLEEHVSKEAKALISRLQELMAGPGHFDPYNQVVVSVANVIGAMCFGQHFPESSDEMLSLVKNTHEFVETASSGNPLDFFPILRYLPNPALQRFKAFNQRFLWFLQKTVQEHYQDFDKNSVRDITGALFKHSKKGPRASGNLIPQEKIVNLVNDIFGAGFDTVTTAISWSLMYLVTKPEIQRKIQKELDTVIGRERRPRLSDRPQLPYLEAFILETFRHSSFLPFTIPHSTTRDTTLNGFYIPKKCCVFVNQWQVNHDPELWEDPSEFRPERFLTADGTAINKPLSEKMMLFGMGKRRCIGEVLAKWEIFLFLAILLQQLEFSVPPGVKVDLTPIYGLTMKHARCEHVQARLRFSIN
Sequence of Muscarinic acetylcholine receptor M1 (Rattus norvegicus) (P08482 whole entry, looked up): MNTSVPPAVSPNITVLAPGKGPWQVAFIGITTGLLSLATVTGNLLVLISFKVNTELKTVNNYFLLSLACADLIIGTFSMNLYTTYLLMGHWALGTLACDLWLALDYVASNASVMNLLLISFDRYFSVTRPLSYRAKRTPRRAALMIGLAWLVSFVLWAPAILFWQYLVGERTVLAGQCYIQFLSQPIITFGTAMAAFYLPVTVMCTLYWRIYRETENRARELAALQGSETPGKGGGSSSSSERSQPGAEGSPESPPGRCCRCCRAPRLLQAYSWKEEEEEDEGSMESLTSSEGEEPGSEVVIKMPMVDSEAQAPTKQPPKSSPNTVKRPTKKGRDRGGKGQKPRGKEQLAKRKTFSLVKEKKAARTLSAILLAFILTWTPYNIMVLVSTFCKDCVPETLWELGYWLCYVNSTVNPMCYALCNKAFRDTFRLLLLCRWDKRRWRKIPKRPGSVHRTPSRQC
Sequence of 3',5'-cyclic-AMP phosphodiesterase 4B (Homo sapiens) (Q07343 whole entry, looked up): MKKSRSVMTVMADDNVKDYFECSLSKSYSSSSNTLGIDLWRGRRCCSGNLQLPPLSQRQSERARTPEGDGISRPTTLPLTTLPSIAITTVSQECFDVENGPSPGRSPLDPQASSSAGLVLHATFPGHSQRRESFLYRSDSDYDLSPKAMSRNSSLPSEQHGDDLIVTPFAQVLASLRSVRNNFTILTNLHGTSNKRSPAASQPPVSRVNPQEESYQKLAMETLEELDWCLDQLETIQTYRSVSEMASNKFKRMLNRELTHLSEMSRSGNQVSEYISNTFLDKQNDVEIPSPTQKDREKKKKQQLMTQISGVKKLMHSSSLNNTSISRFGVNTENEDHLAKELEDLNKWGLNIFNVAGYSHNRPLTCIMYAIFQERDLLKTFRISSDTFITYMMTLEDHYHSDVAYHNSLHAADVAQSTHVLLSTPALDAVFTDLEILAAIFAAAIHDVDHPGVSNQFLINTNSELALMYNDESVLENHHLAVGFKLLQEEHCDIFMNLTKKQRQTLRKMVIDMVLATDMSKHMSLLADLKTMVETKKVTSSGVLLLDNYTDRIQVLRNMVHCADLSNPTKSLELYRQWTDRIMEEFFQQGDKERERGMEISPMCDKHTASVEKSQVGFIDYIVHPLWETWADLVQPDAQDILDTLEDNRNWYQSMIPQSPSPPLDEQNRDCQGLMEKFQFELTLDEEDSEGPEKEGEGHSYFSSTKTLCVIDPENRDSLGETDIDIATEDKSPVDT
Sequence of DNA repair nuclease/redox regulator APEX1 (Homo sapiens) (P27695 whole entry, looked up): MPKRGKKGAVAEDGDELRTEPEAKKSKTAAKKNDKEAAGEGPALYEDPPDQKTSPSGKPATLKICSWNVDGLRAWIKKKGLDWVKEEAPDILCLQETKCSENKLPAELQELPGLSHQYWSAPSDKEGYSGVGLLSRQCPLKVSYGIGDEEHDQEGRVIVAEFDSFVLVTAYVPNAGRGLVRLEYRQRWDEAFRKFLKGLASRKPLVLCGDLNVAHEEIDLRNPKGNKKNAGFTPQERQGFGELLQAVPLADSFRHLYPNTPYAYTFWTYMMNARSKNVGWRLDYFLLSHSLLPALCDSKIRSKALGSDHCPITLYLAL
Sequence of Guanine nucleotide-binding protein G(i) subunit alpha-1 (Homo sapiens) (P63096 whole entry, looked up): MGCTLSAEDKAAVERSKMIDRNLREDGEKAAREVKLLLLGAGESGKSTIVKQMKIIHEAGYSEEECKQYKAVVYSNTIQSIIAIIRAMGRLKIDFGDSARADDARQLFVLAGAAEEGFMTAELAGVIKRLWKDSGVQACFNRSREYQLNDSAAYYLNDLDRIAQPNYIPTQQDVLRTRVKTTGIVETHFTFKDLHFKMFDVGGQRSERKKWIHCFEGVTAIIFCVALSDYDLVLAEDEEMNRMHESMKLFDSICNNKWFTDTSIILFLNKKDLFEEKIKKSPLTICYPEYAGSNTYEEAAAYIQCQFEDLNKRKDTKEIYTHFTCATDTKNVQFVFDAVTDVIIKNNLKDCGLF
Sequence of Pyruvate kinase (Leishmania mexicana) (Q27686 2-499 E452W): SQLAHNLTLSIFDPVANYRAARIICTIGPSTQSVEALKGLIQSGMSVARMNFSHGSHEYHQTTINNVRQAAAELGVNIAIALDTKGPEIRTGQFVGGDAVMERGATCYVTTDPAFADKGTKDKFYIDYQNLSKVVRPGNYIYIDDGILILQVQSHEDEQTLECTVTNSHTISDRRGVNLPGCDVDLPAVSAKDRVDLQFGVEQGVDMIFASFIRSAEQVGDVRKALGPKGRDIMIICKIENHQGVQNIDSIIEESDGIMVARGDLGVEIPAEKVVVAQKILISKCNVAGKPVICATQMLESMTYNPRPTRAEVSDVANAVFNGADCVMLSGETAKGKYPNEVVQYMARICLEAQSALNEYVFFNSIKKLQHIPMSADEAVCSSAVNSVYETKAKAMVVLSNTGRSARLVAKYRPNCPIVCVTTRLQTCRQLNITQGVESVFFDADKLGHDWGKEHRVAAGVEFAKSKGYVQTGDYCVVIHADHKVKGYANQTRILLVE
Sequence of Pyruvate kinase PKM (Homo sapiens) (P14618 whole entry, looked up): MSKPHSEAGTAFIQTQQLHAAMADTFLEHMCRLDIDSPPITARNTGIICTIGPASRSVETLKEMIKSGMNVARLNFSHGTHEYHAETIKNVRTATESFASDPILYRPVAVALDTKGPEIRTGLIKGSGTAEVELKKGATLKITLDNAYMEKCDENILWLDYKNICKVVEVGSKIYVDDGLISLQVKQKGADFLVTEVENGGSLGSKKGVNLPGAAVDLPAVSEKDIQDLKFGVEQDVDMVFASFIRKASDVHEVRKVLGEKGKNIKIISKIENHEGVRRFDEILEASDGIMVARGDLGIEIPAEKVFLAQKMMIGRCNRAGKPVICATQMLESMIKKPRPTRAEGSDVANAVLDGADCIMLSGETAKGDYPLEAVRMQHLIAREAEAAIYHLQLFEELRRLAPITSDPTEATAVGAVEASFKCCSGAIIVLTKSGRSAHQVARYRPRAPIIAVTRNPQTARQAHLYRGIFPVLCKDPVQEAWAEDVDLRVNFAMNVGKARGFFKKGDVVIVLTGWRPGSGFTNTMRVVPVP

COC(=O)c1c(-c2cc(OC)c(OC)c(OC)c2)c2ccnc(OCc3ncccn3)c2c(=O)n1Cc1ccnc(C)c1
inactive: activity change, negative = inhibition [1] -4.4% | Potency [2] | activity change, negative = inhibition [3] 4.39% | activity, negative = inhibition [4] -8.52% | Potency [5] > 46 µM | Potency [6] > 46 µM | Potency [7] | Potency [8] | outcome [9] | Potency [10] | Potency [11] | Potency [12] | Potency [13] | Potency [14] | outcome [15] | outcome [16] | outcome [17] | Potency [18] | Potency [19] | Potency [20]
